Source: PubChem
TRPV1 PAM: enhances activation of the human vanilloid receptor TRPV1; Q8NER1; TRPV1-expressing cells, Fluo-8 calcium influx, capsaicin EC20 potentiation; potentiation, % at 8.33 µM; 0.02% of 320,000 active; AID 540277; in the data active = potentiation above about 80%; inconclusive = between about 30% and that limit; also: 0% is about no effect
Target sequence (Q8NER1 whole entry, looked up): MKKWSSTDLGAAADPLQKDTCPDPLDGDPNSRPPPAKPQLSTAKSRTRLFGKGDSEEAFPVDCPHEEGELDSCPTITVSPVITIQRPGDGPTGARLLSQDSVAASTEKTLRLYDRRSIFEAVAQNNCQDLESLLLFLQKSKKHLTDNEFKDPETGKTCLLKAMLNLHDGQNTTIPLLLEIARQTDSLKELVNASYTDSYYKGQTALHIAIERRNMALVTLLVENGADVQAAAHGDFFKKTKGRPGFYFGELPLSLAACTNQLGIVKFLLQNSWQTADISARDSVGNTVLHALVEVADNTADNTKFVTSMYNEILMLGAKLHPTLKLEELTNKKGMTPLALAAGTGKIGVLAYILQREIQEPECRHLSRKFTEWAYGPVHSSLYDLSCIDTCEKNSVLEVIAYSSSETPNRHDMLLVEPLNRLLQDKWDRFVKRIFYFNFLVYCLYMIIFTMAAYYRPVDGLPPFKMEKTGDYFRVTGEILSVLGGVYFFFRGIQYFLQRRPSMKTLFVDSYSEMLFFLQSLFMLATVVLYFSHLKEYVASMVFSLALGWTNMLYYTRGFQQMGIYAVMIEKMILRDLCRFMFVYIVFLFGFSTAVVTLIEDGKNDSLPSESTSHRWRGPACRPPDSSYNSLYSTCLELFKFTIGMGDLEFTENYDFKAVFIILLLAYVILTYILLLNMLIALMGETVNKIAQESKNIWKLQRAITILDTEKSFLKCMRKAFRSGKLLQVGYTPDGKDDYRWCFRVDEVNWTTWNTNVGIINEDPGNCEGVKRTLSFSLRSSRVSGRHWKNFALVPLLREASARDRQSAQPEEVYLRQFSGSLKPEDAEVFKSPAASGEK
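TRPV1-expressing cells were cultured overnight at 35.5C and loaded with Fluo-8 calcium dye for 40 to 90 min at room temperature. After a 10 s baseline, compound was added and calcium influx was read kinetically for 3 min (ex 480/em 520 nm).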
RXFP1 antag: RXFP1 (human) relaxin receptor antagonism. Q9HBX9. HEK293-RXFP1, relaxin-stimulated cAMP HTRF, 30 min; active compounds read low. activity change, negative = inhibition, % at 57.5 µM. 0.59% of 350,000 active;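 active = activity change of -60% or lower, but not beyond a set lower limit; inconclusive = change between -60% and -40%, or beyond the set limit; inactive = change above -40%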; also: % is scaled to controls: 0 for no effect and ±100 for the full control effect
gsp agonist: agonists of gsp mutant (McCune-Albright syndrome). Potency, µM (highest dose often 76.9 µM), for inactives: at the highest dose activation (cAMP increase), usual class: activators. gsp mutant cells, cAMP HTRF, 30 min. 0.13% of 340,000 active; active = well fitted activation curve with a large enough effect; inconclusive = small, poorly fitted or top-dose-only effect, or another doubt; inactive = no such curve, though single readings can be large or run the other way; cell line not stated here;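 also: phosphodiesterase inhibitor Ro 20-1724 added with compounds to block cAMP breakdown; potency is read from the fitted curve at half-maximal effect; nearly all actives have a fitted effect of over 60% in size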
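Cells stably selected in G418 were plated at 2000/well, grown 16-24 hr, then given compounds in DMSO with the PDE inhibitor […] (300 uM solution added) for 30 min at 37C; cAMP was read by HTRF.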
RXFP1 agonist: agonists of human relaxin receptor RXFP1; Potency, µM (series often up to 57.5 µM), without a hit: top-dose activation, hits mostly activators; 0.3% of 370,000 active; HEK293T-RXFP1 cAMP TR-FRET, 30 min; response scale: percent of porcine relaxin response, buffer zero; active = well fitted activation curve with a large enough effect; inconclusive = small, poorly fitted or top-dose-only effect; also: potency is read from the fitted curve at half-maximal effect; % is scaled to controls: 0 for no effect and ±100 for the full control effect; nearly all actives have a fitted effect of over 60% in size
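HEK293 cells stably expressing RXFP1, treated 30 min at 37C with compounds plus PDE4 inhibitor Ro 20174; cAMP measured by HTRF TR-FRET. Normalized to buffer and 29 nM porcine relaxin; EC50 by Hill fit.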
TRPV1 ag: agonists of human vanilloid receptor 1 (TRPV1). Q8NER1. 0.19% of 320,000 active. activation, % at 8.33 µM. TRPV1-expressing cells, Fluo-8 calcium influx, agonist mode; in the data active = activation above about 80%; inconclusive = between about 30% and that limit; also: 0% is about no effect
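Cells expressing TRPV1 were dye-loaded with Fluo-8 and read kinetically: 10 s baseline, 3 min after compound (agonist portion), then 2 min after EC20 capsaicin (allosteric enhancer portion). Calcium-bound dye fluorescence at 480/520 nm.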
gsp antagonist: antagonists of gsp mutant (McCune-Albright syndrome) | gsp-mutant cells, cAMP HTRF, 30 min | Potency, µM (doses to about 76.9 µM), without a hit: top-dose activity change, negative = inhibition, actives largely listed as inhibitors | 0.4% of 340,000 active | AID 624288; calls by dose curve; cell line not stated here;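 also: intracellular cAMP measured with PDE inhibitor Ro 20-1724 present during compound exposure; potency is read from the fitted curve at half-maximal effect; % is scaled to controls: 0 for no effect and ±100 for the full control effect; nearly all actives have a fitted effect of over 65% in size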
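Cells in G418 medium, seeded 16-24 h, 37C; buffer exchange to DPBS + 1 mM CaCl2, 0.5 mM MgCl2, 0.05% BSA; cpds in DMSO + […] (300 uM stock), 30 min 37C; HTRF cAMP detection.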
Active calls of the source: *; ? = inconclusive; . = no result shown; [ ] = remark or other dose. Rows were chosen to be rich in hits. Some 1.1% of all compounds tested hit in one or more screens of this group.

SMILES | TRPV1 PAM | RXFP1 antag | gsp agonist | RXFP1 agonist | TRPV1 ag | gsp antagonist
C=C1/C(=C\C=C2/CCC[C@]3(C)[C@@H]([C@H](C)CCCC(C)(C)O)CC[C@@H]23)C[C@@H](O)C[C@@H]1O | -1.8 | . | . | 0.6% | 24.8 | .
COc1cc2cc(C)c3nnc(SCC(=O)Nc4cc(C)on4)n3c2cc1OC | 107.8* | 2.8 | ? | 10.8% | -8.6 | -17.2%
CCCC(O)c1nc2ccccc2n1CCCCOc1ccc(OC)cc1 (stereo not given) | . | . | . | -3.1% | . | .
COc1ccc(NS(=O)(=O)c2cccc(C(=O)NCC(c3ccco3)N3CCCCC3)c2)cc1 (stereo not given) | ? | -73.4* | -13.9%[15.4 µM] | 0.9% | 3.4 | -5.3%
CCc1ccc(OCC(=O)NNC(=O)c2cc(S(=O)(=O)N(C)C)ccc2N2CCCC2)cc1 | 24.8 | -114.0* | 3.8%[15.4 µM] | -0.9% | -0.4 | -0.6%
CCc1ccc(N/C(SC)=C(/C#N)C(N)=O)cc1 | -4.7 | -8.5 | 3.3% | -2.3% | 0.3 | -5.4%
O=C1c2ccccc2S(=O)(=O)N1Cc1cccc(S(=O)(=O)N2CCOCC2)c1 | -1.8 | -14.4 | 0.5% | 9.2% | 2.5 | 3.0%
COc1ccc(OC)c(-n2nnnc2SCC(=O)Nc2ccc3c(c2)OCCO3)c1 | -1.3 | -6.9 | 11.2µM* | 15.0% | -0.3 | 15.3%
CCCN(CCC)C(=O)Cn1c(=O)n(-c2ccc(CC)cc2)c(=O)c2ccc(C(=O)NCCc3ccccc3)cc21 | . | . | . | 25.1µM* | . | .
Cn1c(=O)c2ncn(CC(=O)NCCOc3ccccc3)c2n(C)c1=O | 14.2 | -15.4 | ? | 12.3% | 5.2 | 13.1%
Cc1cccc(N2CCN(C(=O)c3nn(C)c4c3CS(=O)(=O)c3ccccc3-4)CC2C)c1 (stereo not given) | -1.0 | 14.0 | 8.7% | -3.5% | 1.1 | 35.5µM*
COc1ccc(NC(=O)c2cc(OC)c(OC)c(OC)c2)cc1S(=O)(=O)N1CCCCC1 | -3.5 | -9.4 | -5.6%[15.4 µM] | 1.5% | 3.4 | 0.1%
CC(C)=C1C(=O)NN(c2ccc(F)c(Cl)c2)C1=O | 2.3 | -6.8 | -18.0% | -2.6% | -3.8 | 3.3%
O=C(NCc1ccc(F)cc1)C1CCCN(c2nc3ccsc3c(=O)s2)C1 (stereo not given) | -19.7 | 3.2 | -23.9% | 24.2% | 83.0* | -9.4%
S=c1[nH]nc(C2CCCCC2)n1/N=C/c1ccccc1Cl | 18.2 | -37.5 | 27.3%[15.4 µM] | -3.5% | 3.7 | 39.8µM*
COC(=O)c1cc(NC(=O)CC2SC(=Nc3ccccc3)N(CCc3c[nH]c4ccccc34)C2=O)cc(C(=O)OC)c1 (stereo not given) | 5.4 | -2.1 | -23.4% | 3.0% | -0.9 | -19.7%
CC(C)NCCCC1(C(N)=O)c2ccccc2-c2ccccc21 | . | -2.6 | . | . | . | .
CCOC(=O)N1CCN(c2cc3[nH]c(=S)[nH]c3cc2F)CC1 | -2.5 | ? | -2.7% | 1.5% | 1.1 | -0.3%
O=C(N/N=C/c1cccc2ccccc12)c1ccncc1 | -8.0 | -11.1 | 0.2% | -1.3% | ? | -9.0%
COc1ccc([N+](=O)[O-])cc1N(CC(O)CN1CCCC1)S(=O)(=O)c1ccc(C)cc1 (stereo not given) | 1.3 | -65.8* | ? | -0.7% | 2.1 | 4.5%
C=C1C(=C/C=C2\CCC[C@]3(C)[C@@H]([C@H](C)/C=C/[C@@H](O)C4CC4)CC[C@@H]23)C[C@@H](O)C[C@@H]1O | . | -72.3* | . | . | . | .
COc1cccc(CN(C)C(=O)c2cc(COc3ccc4ncccc4c3)on2)c1 | -11.9 | -8.3 | -6.3%[15.4 µM] | 2.7% | 26.6 | 35.5µM*
Cc1ccc2nc3c(cc2c1)c(NC(=O)c1ccccn1)nn3CC(C)C | -11.0 | -9.3 | 19.3% | -1.1% | ? | 4.8%
O=C(O)CCCNc1cc(N2CCN(C(=O)c3ccco3)CC2)c2noc3c2c1C(=O)c1ccccc1-3 | -0.7 | -65.2* | -48.4% | -8.0% | -0.5 | ?
Cc1ccc(Cl)cc1-n1ncc2c(NCc3ccc(F)cc3)ncnc21 | . | -65.3* | . | -2.6% | . | .
SMILES | TRPV1 PAM | RXFP1 antag | gsp agonist | RXFP1 agonist | TRPV1 ag | gsp antagonist
O=C(COC(=O)c1ccc(S(=O)(=O)N2CCCCC2)cc1)NCc1ccccc1 | . | -17.0 | -2.5%[15.4 µM] | . | . | -2.4%
COc1ccc(N(CC(=O)NCCSCc2ccccc2Cl)S(C)(=O)=O)cc1Cl | 12.3 | 5.5 | 0.1% | 0.1% | -2.3 | -20.5%
CC(=O)OCC1=C(C(=O)O)N2C(=O)C(NC(=O)c3ccc(F)cc3)C2SC1 (stereo not given) | 2.3 | 3.0 | -4.1% | 0.0% | -0.2 | -5.5%
O=C(Cn1nc(-c2ccc3c(c2)OCCO3)ccc1=O)Nc1ccc(-n2cnnn2)cc1 | 2.3 | 0.5 | -31.2% | -1.6% | -10.6 | 3.4%
O=C(Nc1cccnc1Cl)c1ccc(Cl)cc1 | 1.4 | -63.2* | -8.0% | 0.7% | 8.5 | 0.2%
O=C1/C(=C\c2ccccn2)SC(=S)N1Nc1ncc(C(F)(F)F)cc1Cl | 3.8 | -33.6 | 1.4% | 3.1% | -0.1 | -12.5%
Cc1ccc(C)c(NC(=O)CSc2nc3nc(-c4cccs4)cc(C(F)(F)F)c3c(=O)[nH]2)c1 | -6.4 | -1.1 | 20µM* | ? | 9.5 | -9.7%
Cc1ccc(C(=O)Nc2nc(=O)n(C(=O)c3ccccc3C)s2)cc1 | 16.5 | -9.6 | 1.0% | -0.4% | -1.6 | 39.8µM*
Nc1ccn(CC(=O)N[C@H](CO)Cc2c[nH]c3ccccc23)c(=O)n1 | 4.0 | . | -12.5% | 1.0% | -2.2 | 5.7%
CC1CCC(NC(=O)C2CCC(CNS(=O)(=O)c3cccc4cccnc34)CC2)CC1 (stereo not given) | 19.4 | -20.9 | -5.7% | 0.8% | 2.7 | -3.2%
COc1ccccc1NC(=S)NC1CCCCC1 | -17.3 | 12.6 | 20µM* | 2.6% | 16.6 | 0.5%
O=C(c1cccc(NS(=O)(=O)c2ccccc2)c1)N1CCN(c2ccccc2)CC1 | -33.3 | -117.1* | 23.8%[15.4 µM] | -0.5% | 2.3 | -18.0%
CN(C(=O)COC(=O)/C=C/c1ccccc1)C1CCS(=O)(=O)C1 (stereo not given) | . | -2.1 | ? | . | . | .
O=C(O)c1cccc(-c2noc(-c3ccccc3F)n2)c1 | . | -27.2 | . | . | . | .
C=CCOc1c(Cl)cc(CNc2ccc(N(C)C)cc2)cc1OC | 25.4 | -102.9* | 14.5% | -14.5% | -4.0 | ?
CSC1=NSC2=NC(=O)/C(=C\c3cccs3)C(=N)N12 | 5.5 | -2.6 | 3.1% | 1.7% | 0.6 | 35.5µM*
COc1ccccc1C1c2ccc3ccccc3c2Oc2ncn(CCN(C)C)c(=N)c21 (stereo not given) | -18.3 | -78.5* | -19.2%[15.4 µM] | 2.0% | 8.9 | 12.2%
CN(CC(=O)OCC(N)=O)S(=O)(=O)c1ccc(Cl)cc1 | 4.0 | 5.4 | -13.5%[15.4 µM] | -1.3% | 1.4 | -8.0%
O=C(c1ccc(S(=O)(=O)Nc2cccc(C(F)(F)F)c2)cc1)N1CCC1 | 20.7 | 20.7 | 10µM* | ? | 0.6 | -5.5%
CC1(C)CC(Cc2ccc(Cl)nc2)N(C(=O)OC(C)(C)C)C1 (stereo not given) | . | 5.0 | -64.3% | . | . | .
O=C(CSc1nnc(CNC(=O)c2ccco2)o1)Nc1ccc(F)cc1 | -0.6 | -4.0 | ? | -0.2% | -1.3 | 12.9%
COc1cccc(NC(=O)CN(C)C(=O)c2cc(-c3ccc(F)cc3)nc3ccccc23)c1 | -0.4 | ? | -18.4% | -2.0% | -2.1 | 39.8µM*
